Screens: PubChem, Broad Institute
Shn3 3UTR inh = reduces Shn3 3'UTR luciferase signal in osteoblasts; Clone20 osteoblast Shn3 3'UTR firefly luciferase, 24 h; inhibition, % at 12.5 µM; 360,000 compounds, 0.52% hits; AID 588674;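 active means mean inhibition of at least 75% with every replicate also reaching 75%; inconclusive means mean inhibition at least 75% but some replicate below; inactive means mean inhibition below 75%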;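 further: 0% = median of neutral control wells and 100% = pilot-screen positive control compound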
PAX8 inh HTS = lowers PAX8-driven luciferase in RMG-I cells; RMG-I TPO-luciferase reporter, SteadyGlo, 24 h; inhibition, % at 12.6 µM; 360,000 compounds, 1.2% hits; AID 652154;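 active means mean replicate inhibition at least 60% with every replicate also reaching 60%; inconclusive means only one of the two criteria is met; inactive means mean below 60% and not all replicates reaching 60%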;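 further: luciferase light reporting Pax8 driven TPO promoter activity; plate controls were median of neutral control wells for no effect and mitoxantrone controls for full effect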
EWS-Fli inh = inhibitors of EWS/Fli oncoprotein transcriptional activity; A673 NR0B1-luciferase reporter, viability-normalised; inhibition, % at 12.6 µM; 350,000 compounds, 0.67% hits;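 active means mean inhibition of at least 50% after viability correction, with every replicate also passing that limit; inconclusive means mean reaches 50% but only one of two replicates passes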;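 further: firefly luciferase signal divided by Alamar Blue viability fluorescence both relative to DMSO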
EBV LMP1 NFkB = Epstein-Barr LMP1 NF-kappaB reporter inhibition; LMP1-induced NF-kappaB luciferase reporter cells, luminescence; inhibition, % at 12.5 µM; 350,000 compounds, 0.69% hits; AID 504558; in the data active means inhibition above about 41%; inconclusive means no clear call, values can overlap the other calls;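 further: 0% = neutral control wells and 100% = reference inhibitor control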
MITF TRPM1 inh = inhibitors of MITF-driven TRPM1 promoter in melanoma cells; SK-MEL-5 TRPM1 promoter luciferase, 24 h; inhibition, % at 12.5 µM; 330,000 compounds, 0.83% hits; AID 488899;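 active means mean inhibition across replicates of 60% or more, whatever share of single replicates reaches that level; inconclusive means some that reach 60%, reason not given; inactive means mean inhibition across replicates below 60%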
LGR2 inh = blocks bursicon-induced cAMP signaling via Drosophila LGR2; HEK293 LGR2, CRE-luciferase, bursicon-stimulated, 4 h; AID 720647; 380,000 compounds, 0.35% hits; inhibition, % at 9.99 µM;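 active means drop in luminescence signal, shown as inhibition above about 50% in the replicate tests, limit read from the data, passing the limit was not always enough; inconclusive means probably only some replicates passing the limit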;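 further: agonist challenge used bursicon conditioned medium at about half maximal strength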
The depositor's hits bear a star; u = inconclusive; x = no result given. Rows were chosen to be rich in hits. Some 2.2% of all compounds tested hit in one or more screens of this group.

SMILES	Shn3 3UTR inh	PAX8 inh HTS	EWS-Fli inh	EBV LMP1 NFkB	MITF TRPM1 inh	LGR2 inh
CO[C@H]1CN(C)C(=O)c2cc(NS(=O)(=O)CC(F)(F)F)ccc2OC[C@@H](C)N(CC2CCCCC2)C[C@@H]1C	x	-3	7	x	x	-2
O=C(C1CCC1)N1CC(=O)N2[C@@H](CO)[C@H](c3ccc(C#Cc4cccc(F)c4)cc3)[C@@H]2C1	x	-5	-4	x	x	8
COCCn1c(C)cc(C2=NNC(=Nc3ccccc3)SC2)c1C	-16	x	x	3	-10	x
CO[C@@H]1CN(C)C(=O)c2cc(NC(=O)Cc3ccccc3)ccc2OC[C@H](C)N(C(C)=O)C[C@@H]1C	x	4	-2	x	x	-2
COc1ccc(-c2cc(-c3nc4ccccn4c3NCc3ccccc3)ccc2OC)cc1	97*	102*	76*	15	85*	100*
Cc1ccc(NC(=O)CSc2nc3ccccc3c(=O)n2CCCC(=O)N2CCCC2)cc1	14	x	x	1	23	x
C=C1C(=O)O[C@H]2[C@H]1[C@H](OC(=O)/C(C)=C\C)C[C@]1(CO1)[C@@H]1[C@H](OC(C)=O)C=C(C)[C@]21O	-22	16	-3	-7	3	6
O=C(C[C@H]1C=C[C@H](NS(=O)(=O)c2ccccc2)[C@@H](CO)O1)N1CCc2ccccc2C1	x	9	-15	x	x	-3
O=C1NC(Cc2ccc(O)cc2)c2nc3ccc(Br)cc3c(=O)n2-c2cc3ccccc3cc21 (stereo unspecified)	29	u	27	4	x	7
N#Cc1cccc(-c2ccc3c(c2)[C@@H]2[C@@H](CCN2S(=O)(=O)c2ccc(F)cc2)[C@@H](CO)N3)c1	x	76*	2	x	x	13
COc1ccc(/C=C2\CCc3ccccc3C2=O)cc1OC	-36	x	x	8	-34	-29
CN(c1ccccc1)C1CCCCC1NS(=O)(=O)c1ccc(Cl)cc1 (stereo unspecified)	20	9	16	-6	-9	-62
O=C(/C=C/c1ccccc1F)c1cccc([N+](=O)[O-])c1	-1	-17	x	45*	30	4
COC(=O)c1cc(C(=O)N2CCN(c3cccc(Cl)c3)CC2)cc([N+](=O)[O-])c1	9	57	51*	13	5	-5
COc1ccc2c3c(n(C)c2c1)[C@@H](CO)N(C(=O)Nc1ccc(F)cc1)CC31CN(C(=O)c2ccccc2F)C1	x	x	9	x	x	8
CC(=O)c1cccc([N+](=O)[O-])c1	0	x	-1	1	-8	6
O=C1/C(=C/c2ccccc2F)SC(=S)N1CC(=O)N1CCCCC1c1cccnc1 (stereo unspecified)	-6	100*	10	4	12	12
O=C(Nc1ccccc1C(=O)NCc1ccco1)Nc1cccc2ccccc12	9	61*	8	-7	2	x
CC(=O)c1cccc(NC(=O)CSc2nc3ccccc3c(=O)n2CCCN2CCOCC2)c1	6	18	-2	0	1	-15
C[C@@H]1CN([C@@H](C)CO)S(=O)(=O)c2ccc(C#Cc3ccccc3F)cc2O[C@H]1CN(C)CC1CCOCC1	x	94*	23	x	x	31
CCN(CC)c1ccc2nc3ccccc3[n+](CC)c2c1	20	x	x	1	67*	x
COc1cccc2sc(=NC(=O)CS(=O)(=O)c3ccc(Cl)cc3)n(C)c12	88*	26	13	17	5	-2
COc1ccc(CC(=O)Nc2cccc(S(=O)(=O)N3CCCCCC3)c2)cc1OC	90*	20	x	20	31	7
Cn1cc(/C=C/c2cc[n+](C)cc2)c2cc(F)ccc21	9	x	x	10	38	x
C[C@@H]1CN([C@@H](C)CO)C(=O)Cc2cc(NC(=O)Nc3ccccc3)ccc2O[C@H]1CN(C)Cc1ccc(Oc2ccccc2)cc1	x	82*	23	x	x	7
SMILES	Shn3 3UTR inh	PAX8 inh HTS	EWS-Fli inh	EBV LMP1 NFkB	MITF TRPM1 inh	LGR2 inh
CO[C@@]12[C@@H]3N[C@@H]3CN1C1=C(C(=O)C(N)=C(C)C1=O)[C@@H]2COC(N)=O	26	48	27	62*	58	-18
Cc1csc(NC(=O)c2cnc3ccccc3n2)n1	22	-24	58*	17	10	58*
COc1ccc2nc(SCC(=O)NC3CCCC3)c(C)cc2c1	-28	14	55*	12	24	3
OC[C@H]1O[C@@H](Oc2ccc(O)cc2)[C@H](O)[C@@H](O)[C@@H]1O	88*	-2	5	32	14	20
O=C1/C(=C/c2ccccc2)CN(C(=O)CCN2CCOCC2)C/C1=C\c1ccccc1	7	-19	65*	-35	101*	103*
Cc1ccc2nc(NC(=O)c3ccccn3)sc2c1	55	72*	84*	82*	94*	103*
CCCC(=O)Nc1ccc2c(c1)OC[C@H](C)N(CCc1ccccc1)C[C@@H](C)[C@@H](OC)CN(C)C2=O	x	x	0	x	x	15
C[C@@H]1CN([C@@H](C)CO)S(=O)(=O)c2ccc(-c3ccncc3)cc2O[C@H]1CN(C)S(=O)(=O)c1ccccc1F	x	15	26	x	x	-5
O=C(N/N=C/c1ccc[nH]1)c1ccccc1OCc1ccc(F)cc1	13	12	2	5	9	-9
COC(=O)C1=C(C)N(Cc2cccc(C(F)(F)F)c2)C(=NCc2ccc(OC)cc2)NC1c1ccccc1 (stereo unspecified)	x	17	27	x	x	u
COc1ccc(-c2sc3ccc(OC)cc3c2C#Cc2cncn2C)cc1	-3	65*	-6	-33	-8	-4
COc1ccc(C(c2sc3nc(C)nn3c2O)N2CCC(C(N)=O)CC2)cc1OC (stereo unspecified)	5	-3	-1	72*	0	0
CN(c1ncnc(N)c1[N+](=O)[O-])C1CCCCC1	9	-49	-27	38	-45	28
COC(=O)C1CCN(C(c2ccc(OC)c(OC)c2)c2sc3nc(C)nn3c2O)CC1 (stereo unspecified)	0	-11	-3	7	x	-2
CCN(CC)S(=O)(=O)c1cccc(C(=O)N/N=C/c2cccc(O)c2O)c1	90*	48	9	11	16	-19
